Data reported in PubChem BioAssay (EPA / NIEHS).
Several values for one entry are separate records, joined by “and”; a condition that tells them apart may be missing. Equal values may be shown once. Some structures have more than one record in an assay (separate samples or runs), and their calls can disagree. Activity calls are given as the source filed them. How the source made its calls: active means hit-call score of the fitted dose curve at least 0.9, where 1 is the maximum; inactive means score below 0.9.

Each compound was assayed on Hypoxia-inducible factor 1-alpha (Homo sapiens) (UniProt Q16665) (assay: LTEA_HepaRG_HIF1A: Life Technologies and Expression Analysis (LTEA) Assay for Hypoxia-inducible factor 1 (HIF1A) Trancription factor using HepaRG (AID 2283503;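 further: HIF1A transcript by TaqMan qRT-PCR normalized to ACTB GAPDH and POLR2A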)). Conditions: mRNA level, 48 h; actives raise or lower the signal.
Sequence of Hypoxia-inducible factor 1-alpha (Homo sapiens) (Q16665 whole entry, looked up): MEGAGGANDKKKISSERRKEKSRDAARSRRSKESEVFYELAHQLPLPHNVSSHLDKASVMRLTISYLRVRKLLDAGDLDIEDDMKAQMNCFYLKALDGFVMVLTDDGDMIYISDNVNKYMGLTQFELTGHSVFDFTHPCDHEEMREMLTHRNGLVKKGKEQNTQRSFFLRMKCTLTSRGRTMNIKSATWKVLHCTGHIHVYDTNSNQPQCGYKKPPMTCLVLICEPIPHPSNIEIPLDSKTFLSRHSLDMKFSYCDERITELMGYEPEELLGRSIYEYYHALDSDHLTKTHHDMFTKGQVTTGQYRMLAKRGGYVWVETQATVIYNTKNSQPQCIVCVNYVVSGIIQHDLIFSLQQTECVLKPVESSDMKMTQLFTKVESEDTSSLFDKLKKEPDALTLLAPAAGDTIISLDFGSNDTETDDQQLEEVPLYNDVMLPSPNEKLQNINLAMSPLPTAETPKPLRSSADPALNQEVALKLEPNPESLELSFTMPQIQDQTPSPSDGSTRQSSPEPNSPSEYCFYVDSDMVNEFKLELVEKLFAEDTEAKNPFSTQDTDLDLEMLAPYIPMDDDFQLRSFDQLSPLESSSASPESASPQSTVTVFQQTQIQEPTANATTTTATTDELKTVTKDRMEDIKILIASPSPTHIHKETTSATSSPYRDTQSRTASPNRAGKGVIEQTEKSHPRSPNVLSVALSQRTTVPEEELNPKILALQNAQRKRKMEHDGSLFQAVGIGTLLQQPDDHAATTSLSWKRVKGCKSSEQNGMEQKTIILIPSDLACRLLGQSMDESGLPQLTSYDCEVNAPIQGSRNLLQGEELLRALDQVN
Procedure, shortened: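 Gain- or loss-of-signal HIF1A mRNA changes are fitted against a DMSO baseline. HepaRG cultures receive eight concentrations, highest 100 uM, for 48 h in serum-free induction medium with 0.5% DMSO.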

Structure (SMILES) | AC50 | outcome
N#Cc1cc(Br)c(O)c(Br)c1 | 40 µM (active) | –
CCOC(=O)C(Cl)Cc1cc(-n2nc(C)n(C(F)F)c2=O)c(F)cc1Cl (stereo not drawn) | – | inactive
CC(C)Oc1cc(-n2nc(C(C)(C)C)oc2=O)c(Cl)cc1Cl | – | inactive
COc1nc(NC(C)C)nc(NC(C)C)n1 | – | inactive
C=CCC1=C(C)C(OC(=O)C2C(C=C(C)C)C2(C)C)CC1=O (stereo not drawn) | – | inactive
CCc1nn(C)c(C(=O)NCc2ccc(C(C)(C)C)cc2)c1Cl | – | inactive
COc1cnc(OC)n2nc(NS(=O)(=O)c3c(OCC(F)F)cccc3C(F)(F)F)nc12 | – | inactive
CCOC(=O)CC(SP(=S)(OC)OC)C(=O)OCC (stereo not drawn) | – | inactive
Cc1cc(Cl)ccc1OCC(=O)O | – | inactive
COP(=S)(OC)Oc1nc(Cl)c(Cl)cc1Cl | – | inactive
CO/C=C(/C(=O)OC)c1ccccc1Oc1cc(Oc2ccccc2C#N)ncn1 | 86.1 µM (active) | inactive
CNC(=O)ON=CC(C)(C)SC | – | inactive
CC(Oc1ccc(Cl)cc1Cl)C(=O)O (stereo not drawn) | – | inactive
CCCCNC(=O)OCC#CI | – | inactive
COC(=O)c1ccccc1C(=O)OC | – | inactive
CN(C)C(=S)SSC(=S)N(C)C | – | inactive
CCCCC(CC)COC(=O)c1ccccc1C(=O)OCC(CC)CCCC (stereo not drawn) | – | inactive
C=CCC1=C(C)[C@@H](OC(=O)[C@@H]2[C@@H](C=C(C)C)C2(C)C)CC1=O | – | inactive
CON(C)C(=O)Nc1ccc(Cl)c(Cl)c1 | – | inactive
C#CCOS(=O)OC1CCCCC1Oc1ccc(C(C)(C)C)cc1 (stereo not drawn) | 26.4 µM (active) | –
CS/C(C)=N/OC(=O)N(C)SN(C)C(=O)O/N=C(\C)SC | – | inactive
CCCN(CCC)c1c([N+](=O)[O-])cc(S(N)(=O)=O)cc1[N+](=O)[O-] | 94.2 µM (active) and 84.5 µM (active) | inactive
Oc1ccccc1-c1ccccc1 | – | inactive
COC(=O)C(C)Oc1ccc(Oc2ccc(Cl)cc2Cl)cc1 (stereo not drawn) | – | inactive
O=C(O)c1nc(Cl)ccc1Cl | – | inactive

What follows are compounds tested on 3-Hydroxy-3-Methylglutaryl-CoA Synthase 2 (HMGCS2), HMGCS2 (gene 3158) (assay: LTEA_HepaRG_HMGCS2: Life Technologies and Expression Analysis (LTEA) Assay for 3-Hydroxy-3-Methylglutaryl-CoA Synthase 2 (HMGCS2) using HepaRG (AID 2283504)). Conditions: mRNA level, 48 h; actives raise or lower the signal.
Procedure, shortened: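 qRT-PCR read-out of HMGCS2 transcript, normalised to three housekeeping genes, in HepaRG cells after 48 h chemical exposure. Eight-point curves from 100 uM, half-log dilutions, 0.5% DMSO vehicle; gain or loss fitted relative to DMSO baseline.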

Structure (SMILES) | AC50 | outcome
N#Cc1cc(Br)c(O)c(Br)c1 | 33.3 µM (active) | –
CCOC(=O)C(Cl)Cc1cc(-n2nc(C)n(C(F)F)c2=O)c(F)cc1Cl (stereo not drawn) | – | inactive
CC(C)Oc1cc(-n2nc(C(C)(C)C)oc2=O)c(Cl)cc1Cl | 61.9 µM (active) | –
COc1nc(NC(C)C)nc(NC(C)C)n1 | – | inactive
C=CCC1=C(C)C(OC(=O)C2C(C=C(C)C)C2(C)C)CC1=O (stereo not drawn) | 82.1 µM (active) and 80.4 µM (active) and 87.9 µM (active) | –
CCc1nn(C)c(C(=O)NCc2ccc(C(C)(C)C)cc2)c1Cl | 8.88 µM (active) | –
COc1cnc(OC)n2nc(NS(=O)(=O)c3c(OCC(F)F)cccc3C(F)(F)F)nc12 | 31.8 µM (active) | –
CCOC(=O)CC(SP(=S)(OC)OC)C(=O)OCC (stereo not drawn) | – | inactive
Cc1cc(Cl)ccc1OCC(=O)O | – | inactive
COP(=S)(OC)Oc1nc(Cl)c(Cl)cc1Cl | – | inactive
CO/C=C(/C(=O)OC)c1ccccc1Oc1cc(Oc2ccccc2C#N)ncn1 | 77.1 µM (active) and 76.2 µM (active) and 72.6 µM (active) | –
CNC(=O)ON=CC(C)(C)SC | – | inactive
CC(Oc1ccc(Cl)cc1Cl)C(=O)O (stereo not drawn) | – | inactive
CCCCNC(=O)OCC#CI | – | inactive
COC(=O)c1ccccc1C(=O)OC | – | inactive
CN(C)C(=S)SSC(=S)N(C)C | – | inactive
CCCCC(CC)COC(=O)c1ccccc1C(=O)OCC(CC)CCCC (stereo not drawn) | – | inactive
C=CCC1=C(C)[C@@H](OC(=O)[C@@H]2[C@@H](C=C(C)C)C2(C)C)CC1=O | 50 µM (active) | –
CON(C)C(=O)Nc1ccc(Cl)c(Cl)c1 | 63.4 µM (active) | –
C#CCOS(=O)OC1CCCCC1Oc1ccc(C(C)(C)C)cc1 (stereo not drawn) | 25.6 µM (active) | –
CS/C(C)=N/OC(=O)N(C)SN(C)C(=O)O/N=C(\C)SC | – | inactive
CCCN(CCC)c1c([N+](=O)[O-])cc(S(N)(=O)=O)cc1[N+](=O)[O-] | 54.1 µM (active) and 73.4 µM (active) | inactive
Oc1ccccc1-c1ccccc1 | – | inactive
COC(=O)C(C)Oc1ccc(Oc2ccc(Cl)cc2Cl)cc1 (stereo not drawn) | 17.5 µM (active) | –
O=C(O)c1nc(Cl)ccc1Cl | – | inactive

The compounds below were run on HGF (gene 3082) (assay: LTEA_HepaRG_HGF: Life Technologies and Expression Analysis (LTEA) Assay for Hepatocyte Growth Facto (HGF) using HepaRG (AID 2283505)). Conditions: mRNA level, 48 h; actives raise or lower the signal.
Procedure, shortened: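 HepaRG, 48 h dosing, 8-pt half-log series from 100 uM in 0.5% DMSO, duplicates. Readout: TaqMan qRT-PCR of HGF mRNA, housekeeping-normalized; bidirectional curve fit vs DMSO baseline.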

Structure (SMILES) | AC50 | outcome
N#Cc1cc(Br)c(O)c(Br)c1 | 23.9 µM (active) | –
CCOC(=O)C(Cl)Cc1cc(-n2nc(C)n(C(F)F)c2=O)c(F)cc1Cl (stereo not drawn) | – | inactive
CC(C)Oc1cc(-n2nc(C(C)(C)C)oc2=O)c(Cl)cc1Cl | – | inactive
COc1nc(NC(C)C)nc(NC(C)C)n1 | – | inactive
C=CCC1=C(C)C(OC(=O)C2C(C=C(C)C)C2(C)C)CC1=O (stereo not drawn) | – | inactive
CCc1nn(C)c(C(=O)NCc2ccc(C(C)(C)C)cc2)c1Cl | 78.6 µM (active) | –
COc1cnc(OC)n2nc(NS(=O)(=O)c3c(OCC(F)F)cccc3C(F)(F)F)nc12 | – | inactive
CCOC(=O)CC(SP(=S)(OC)OC)C(=O)OCC (stereo not drawn) | – | inactive
Cc1cc(Cl)ccc1OCC(=O)O | – | inactive
COP(=S)(OC)Oc1nc(Cl)c(Cl)cc1Cl | – | inactive
CO/C=C(/C(=O)OC)c1ccccc1Oc1cc(Oc2ccccc2C#N)ncn1 | – | inactive
CNC(=O)ON=CC(C)(C)SC | – | inactive
CC(Oc1ccc(Cl)cc1Cl)C(=O)O (stereo not drawn) | – | inactive
CCCCNC(=O)OCC#CI | – | inactive
COC(=O)c1ccccc1C(=O)OC | – | inactive
CN(C)C(=S)SSC(=S)N(C)C | – | inactive
CCCCC(CC)COC(=O)c1ccccc1C(=O)OCC(CC)CCCC (stereo not drawn) | – | inactive
C=CCC1=C(C)[C@@H](OC(=O)[C@@H]2[C@@H](C=C(C)C)C2(C)C)CC1=O | – | inactive
CON(C)C(=O)Nc1ccc(Cl)c(Cl)c1 | – | inactive
C#CCOS(=O)OC1CCCCC1Oc1ccc(C(C)(C)C)cc1 (stereo not drawn) | 20.1 µM (active) | –
CS/C(C)=N/OC(=O)N(C)SN(C)C(=O)O/N=C(\C)SC | – | inactive
CCCN(CCC)c1c([N+](=O)[O-])cc(S(N)(=O)=O)cc1[N+](=O)[O-] | – | inactive
Oc1ccccc1-c1ccccc1 | – | inactive
COC(=O)C(C)Oc1ccc(Oc2ccc(Cl)cc2Cl)cc1 (stereo not drawn) | – | inactive
O=C(O)c1nc(Cl)ccc1Cl | – | inactive
